AmpC no deterg = qHTS Inhibitors of AmpC Beta-Lactamase (assay without detergent). AmpC nitrocefin hydrolysis, absorbance 480 nm, 0.0001% Triton. Potency, µM (series often up to 57.1 µM), for inactives: at the top dose activity change, negative = inhibition, usual class: inhibitors. P00811. AID 485341, 2010. 330,000 tested, 0.52% active;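 note: plate controls were no compound for no effect and no enzyme for full effect; nearly all actives have a fitted effect of over 20% in size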
Target sequence (P00811 whole entry, looked up): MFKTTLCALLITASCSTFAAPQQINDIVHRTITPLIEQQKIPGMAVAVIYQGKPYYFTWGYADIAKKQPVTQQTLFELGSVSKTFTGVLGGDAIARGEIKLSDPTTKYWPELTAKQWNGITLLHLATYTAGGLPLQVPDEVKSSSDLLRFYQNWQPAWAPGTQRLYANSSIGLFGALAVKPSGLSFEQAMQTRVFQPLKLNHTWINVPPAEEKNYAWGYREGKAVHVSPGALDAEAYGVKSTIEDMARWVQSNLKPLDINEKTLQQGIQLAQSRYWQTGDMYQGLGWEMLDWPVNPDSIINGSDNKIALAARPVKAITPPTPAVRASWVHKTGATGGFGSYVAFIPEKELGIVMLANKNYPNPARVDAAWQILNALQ
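20 mM phosphate pH 7.0 + 0.01% (detergent screen) or 0.0001% Triton X-100; 5.3 nM AmpC reagent; cpd preinc 15 min RT; nitrocefin (800 uM stock) to start; A480 q20 s × 4 min; Activity was normalised to no-enzyme and no-compound control wells.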
AmpC detergent = qHTS Inhibitors of AmpC Beta-Lactamase (assay with detergent); Potency, µM (doses to about 114 µM), without a hit: at the highest dose activity change, negative = inhibition, hits mostly inhibitors; AmpC hydrolysis of nitrocefin, absorbance 480 nm, 0.01% Triton; 370,000 tested, 0.041% active;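 note: 0% = no-compound wells and -100% = no-enzyme wells; nearly all actives have a fitted effect of over 25% in size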
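20 mM phosphate pH 7.0 + 0.01% (detergent screen) or 0.0001% Triton X-100; 5.3 nM AmpC reagent; cpd preinc 15 min RT; nitrocefin (800 uM stock) to start; A480 q20 s × 4 min; Activity was normalised to no-enzyme and no-compound control wells.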
Starred values were filed as active, the others as inactive; ? = inconclusive; nt = not tested or not shown; [ ] = dose if it differs, or a comment. The entries come from a sample that favours hits as a whole. Calls come from the whole dose curve; as a rule, active = well fitted curve in the direction sought with a large enough effect; inconclusive = small, poorly fitted or top-dose-only effect, or another doubt; inactive = no such curve, though single readings can be large; an effect the other way counts as inactive or inconclusive. Potency is the fitted concentration of half-maximal effect.

SMILES | AmpC no deterg | AmpC detergent
N#Cc1cccc(NC(=O)Nc2cccs2)c1 | ? | -1%
Cc1ccc2c(c1)C1C=CCC1C(C(=O)O)N2 (stereo not given) | -36% | -16%
COc1cccc(Nc2nc(-c3ccccc3O)nc3ccccc23)c1 | -39% | -9%
COc1ccc(CCn2c(O)cc3nn(-c4nc5ccccc5s4)c(=O)c-3c2C)cc1 | 10µM* | 2%
O=C(O)Cc1ccc(N=Nc2c(O)c(C(=O)O)cc3ccccc23)cc1 | -39% | -15%
O=C(Cn1nc(Cc2cccnc2)c2ccccc2c1=O)Nc1ccc(F)c(Cl)c1 | nt | 5%
CCN1CCN(c2cc(C)c3cc(NC(=O)/C=C/c4cccc(Cl)c4)ccc3n2)CC1 | nt | 10%
CCn1c(=NC(=O)c2cccc(N3C(=O)CCC3=O)c2)sc2c(OC)ccc(OC)c21 | -8% | 5%
Cc1cc(O)c(C(C[N+](=O)[O-])c2ccc(Cl)cc2)c(=O)o1 (stereo not given) | -20% | 1%
O=C(Cc1ccc(S(=O)(=O)N2CCCC2)s1)Nc1nc2c(s1)CCCC2 | 14µM* | ?
CCn1c(=S)sc2c(=O)n(CC(=O)Nc3ccc(OC)c(Cl)c3)c(C)nc21 | 6.3µM* | -8%
COc1ccc(-c2cn3cccnc3n2)cc1NC(=O)COc1ccccc1 | nt | 3%
Cc1cccc(CN2CCN(CC(=O)Nc3c(C)cccc3C)S2(=O)=O)c1 | nt | 6%
CCN1CCN(C(=S)NC(=O)c2cccs2)CC1 | -5% | -5%
Cc1cccc(C(=O)Nc2cccc(C(=O)N/N=C/c3ccccn3)c2)c1 | -39% | -7%
CCc1c(O)nc(SCC(=O)Nc2ccccc2)n(-c2ccccc2)c1=O | -24% | ?
CCOCCc1nnc(NC(=O)C(=O)c2cc(C)n(-c3ccc(C)c(C)c3)c2C)s1 | nt | 25%
COc1ccc(-c2nc(C#N)c(N3CCCCCC3)o2)cc1 | 7.1µM* | 9%
C=C1c2cccc(O)c2C(=O)C2C(=O)[C@]3(O)C(=O)C(C(N)=O)C(=O)[C@@H](N(C)C)[C@@H]3[C@@H](O)[C@H]12 (stereo not given in full) | 8.9µM* | nt
CC(C)C[C@H](N)c1nnc(SCc2ccc(Cl)cc2Cl)o1 | nt | 0%
CCc1ccc2oc(-c3cccc(NC(=O)c4ccc(N5CCC(C)CC5)c([N+](=O)[O-])c4)c3)nc2c1 | nt | -4%
CCn1c(SCC(=O)NCc2ccccc2)nc2c(c1=O)SC(C)C2 (stereo not given) | 1.6µM* | -2%
COc1ccc(C(=O)/C=C/Nc2ccc([N+](=O)[O-])cc2C)c(OC)c1 | 1.3µM* | 1%
COc1ccccc1NC(=O)c1nn(-c2ccccc2)ccc1=O | 0.14µM* | -3%
COc1ccc(NC(=O)CN2C(=O)C3(SCC(=O)N3c3cccc(OC)c3)c3ccccc32)cc1 (stereo not given) | nt | 4%
SMILES | AmpC no deterg | AmpC detergent
COc1ccc(NC(=O)c2ccc(-c3ccc([N+](=O)[O-])cc3)o2)cc1OC | 15% | -12%
S=c1[nH]nc(Nc2cccc3ccccc23)s1 | 28µM* | -6%
COc1ccc(Cl)cc1NC(=O)COc1ccc(S(=O)(=O)N2CCOCC2)cc1C | -19% | 28µM*
COc1ccc(CNC(=O)COC(=O)c2cc(-c3ccco3)nc3ccccc23)cc1 | 10µM* | -5%
Cc1ccc(NC(=O)c2ccc(OC(=O)COc3ccc(Cl)cc3C)cc2)cc1 | -11% | ?
Cc1ccccc1NC(=S)NC(=O)/C=C/c1ccco1 | 5.6µM* | -3%
COc1ccc(Nc2cc(C)c3cc(NC(=O)c4cc(OC)cc(OC)c4)ccc3n2)cc1 | nt | 2%
O=C(Nc1nc2ccccc2s1)Nc1ccc(F)cc1F | -37% | 2%
Cc1ccc(C(=O)Nc2ncc(Cc3ccc(F)cc3)s2)o1 | 32µM* | ?
Cc1cc(C)c(C(=O)COC(=O)c2ccc(NC(=O)CC#N)cc2)cc1C | 6.3µM* | 11%
COc1ccc(C(=O)/C=C/Nc2ccc([N+](=O)[O-])cc2C)cc1OC | 2µM* | 4%
CCOc1ccc(C(=O)NCc2ccc3c(c2)CCN3C(=O)c2ccc(C)cc2)cc1OCC | nt | 4%
COc1cc(C(=O)Oc2ccccc2/C=N/NC(=O)c2ccc(Cl)cc2Cl)cc(OC)c1OC | ? | 0%
C=CCn1c(=NC(=O)c2cccs2)sc2cccc(OC)c21 | -34% | 10%
Cc1ccc(C(=O)Nc2ncc(C)s2)o1 | -4% | -2%
COc1cc2ncnc(NCc3ccc(C)cc3)c2cc1OC | 83% | -1%
Cc1ccc(-n2cccc2/C=C2/NC(=O)N(CC(=O)Nc3cccc(C)c3)C2=O)cc1 | 32µM* | ?
CCCCNC(=O)c1ccccc1C(=O)NCCCC | 1.1µM* | 0%
Cc1ccc(NC(=O)CSc2nnc(Cc3cccn3C)n2-c2ccc(F)cc2)cc1 | 57% | ?
Cc1nnc(NC(=O)CC(CN(C)S(=O)(=O)c2ccccc2)c2ccccc2)s1 (stereo not given) | 13% | ?
NS(=O)(=O)c1ccc(N=Nc2c(O)c(C(=O)O)cc3ccccc23)cc1 | 22µM* | -10%
COC(=O)c1ccccc1NC(=O)c1noc2c1CCC2 | -34% | ?
O=C(NC(=S)NCc1ccccc1)c1cccc([N+](=O)[O-])c1 | -36% | -13%
COc1cccc2cc(S(=O)(=O)c3ccccc3)c(=Nc3ccc4c(c3)OCCO4)oc12 | 3.5µM* | -6%
Cc1ccc(-c2csc(NC(=O)CSc3nc(C)cc(=O)[nH]3)n2)cc1 | 14µM* | -8%
SMILES | AmpC no deterg | AmpC detergent
O=[N+]([O-])c1cccc(NC(=S)N2CCOCC2)c1 | -18% | -5%
COc1ccc(COc2ccsc2C(=O)Nc2ccc(Cl)cc2)cc1 | 0.35µM* | 0%
COc1cccc(NC(=O)C/C(C)=N/NC(=O)c2ccccc2Cl)c1 | -11% | -6%
O=C(Nc1cccc(S(=O)(=O)NCc2ccco2)c1)c1cc(-c2ccc(F)cc2)nc2ccccc12 | -39% | 1%
CCN1CCN(C(=O)c2ccc3c(c2)N(Cc2c(F)cccc2Cl)C(=O)c2ccccc2S3)CC1 | nt | -4%
CCOCCc1nn2c(=O)cc(COC(=O)c3ccccc3Br)nc2s1 | nt | -3%
COc1ccc(C(=O)NCc2ccc3c(c2)CCN3C(=O)c2ccc(C)cc2)cc1 | nt | 10%
Cc1cc(C)n(C(C[N+](=O)[O-])c2ccc(Cl)cc2)n1 (stereo not given) | 18µM* | 2%
Fc1ccccc1Nc1n[nH]c(=S)s1 | -39% | 2%
O=C(Nc1ccc(S(=O)(=O)Nc2nccs2)cc1)c1nn(-c2ccccc2)ccc1=O | -38% | ?
CC1Cc2nc(SCC(=O)N3CCN(c4ccccc4)CC3)n(CCc3ccccc3)c(=O)c2S1 (stereo not given) | 3.5µM* | -12%
Cc1ccc(NCCC(=O)c2ccccc2)cc1Cl | -24% | -5%
CSc1ccc(/C=C/C(=O)c2c(O)cc(C)oc2=O)cc1 | 28µM* | -11%
Fc1ccc(CSc2nncn2NC/C=C/c2ccccc2)cc1 | 7.1µM* | 0%
Cc1cc(C)cc(NCc2cc(=O)oc3cc(-c4ccccc4)c(O)cc23)c1 | -53% | ?
